# From PubChem BioAssay
# SARS PLP yeast: qHTS of Yeast-based Assay for SARS-CoV PLP; S. cerevisiae expressing SARS-CoV PLpro, growth rescue; Potency, µM (series often up to 32.9 µM), for inactives: top-dose activity, positive = growth rescue, actives largely listed as activators; 330,000 tested, 0.19% active; calls by dose curve; further: potency means the concentration at half of the fitted maximal effect; 0% is about no effect; nearly all actives have a fitted effect of over 55% in size
# AmpC inh detg: qHTS Inhibitors of AmpC Beta-Lactamase (assay with detergent); AID 485294, 2010; AmpC hydrolysis of nitrocefin, absorbance 480 nm, 0.01% Triton; P00811; Potency, µM (titrated, usually from 114 µM), without a hit: at the highest dose activity change, negative = inhibition, actives largely listed as inhibitors; 370,000 tested, 0.041% active;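 further: potency means the concentration at half of the fitted maximal effect; 0% = no-compound wells and -100% = no-enzyme wells; nearly all actives have a fitted effect of over 25% in size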
# Target sequence (P00811 whole entry, looked up): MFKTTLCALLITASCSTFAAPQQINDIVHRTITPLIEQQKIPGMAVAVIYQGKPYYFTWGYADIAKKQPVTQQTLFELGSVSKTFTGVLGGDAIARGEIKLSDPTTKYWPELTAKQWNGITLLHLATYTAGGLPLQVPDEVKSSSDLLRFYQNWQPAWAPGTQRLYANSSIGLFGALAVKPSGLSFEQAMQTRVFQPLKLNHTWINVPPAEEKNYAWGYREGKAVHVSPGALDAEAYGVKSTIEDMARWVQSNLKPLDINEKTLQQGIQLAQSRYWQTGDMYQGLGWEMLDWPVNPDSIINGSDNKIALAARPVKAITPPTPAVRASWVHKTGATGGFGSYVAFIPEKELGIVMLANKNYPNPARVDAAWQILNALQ
#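 AmpC (5.3 nM in the dispensed reagent) in 20 mM phosphate pH 7.0 with 0.01% (detergent screen) or 0.0001% Triton X-100 was preincubated with compounds for 15 min at room temperature. Nitrocefin was then added from an 800 uM solution, and hydrolysis was followed at 480 nm.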
# AMA1 RON2 block: qHTS for Inhibitors of AMA1-RON; Towards Development of Antimalarial Drug Lead: Primary Screen; Plasmodium falciparum AMA1 (3D7) - RON2 peptide interaction; AlphaScreen AMA1-biotinylated RON2 peptide binding; Potency, µM (top dose mostly 58.2 µM), for inactives: at the top dose activity change, negative = inhibition, hits mostly inhibitors; 360,000 tested, 0.2% active;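 further: potency means the concentration at half of the fitted maximal effect; 0% = vehicle wells and -100% = peptide control; nearly all actives have a fitted effect of over 45% in size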
#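 AMA1 (3D7) with his tag at 25 nM final met compounds first, then biotinylated RON2 peptide at 25 nM; detection used donor plus acceptor beads, 10 µg/mL apiece, read by AlphaScreen after 30 min at room temperature.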
# NS1 inh: qHTS Assay for Inhibitors of Influenza NS1 Protein Function; Potency, µM (top dose mostly 46.1 µM), inactives show at the top dose activity, positive = more growth; 270,000 tested, 0.4% active; AID 2326, 2010; calls by dose curve; further: potency means the concentration at half of the fitted maximal effect; actives are rising curves; nearly all actives have a fitted effect of over 50% in size
#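 Growth recovery, yeast-based: influenza A NS1 expressed in S. cerevisiae causes slow growth, and suppressors are detected by OD600. The parent strain without NS1 is used as positive control.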
# AmpC inh no detg: qHTS Inhibitors of AmpC Beta-Lactamase (assay without detergent); P00811; AmpC nitrocefin hydrolysis, absorbance 480 nm, 0.0001% Triton; Potency, µM (top dose mostly 57.1 µM), inactives show at the highest dose activity change, negative = inhibition, actives largely listed as inhibitors; 330,000 tested, 0.52% active; AID 485341, 2010;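 further: potency means the concentration at half of the fitted maximal effect; plate controls were no compound for no effect and no enzyme for full effect; nearly all actives have a fitted effect of over 20% in size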
#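 20 mM phosphate pH 7.0 + 0.01% (detergent screen) or 0.0001% Triton X-100; 5.3 nM AmpC reagent; cpd preinc 15 min RT; nitrocefin (800 uM stock) to start; A480 q20 s × 4 min; Activity was normalised to no-enzyme and no-compound control wells.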
# Flu NS1 inh: Assay for Inhibitors of Influenza NS1 Protein Function: Hit Validation | AID 492980, 2010 | influenza NS1 function cell assay, 15-point titration | activity change, negative = inhibition, % at 32.9 µM | shares compounds with NS1 inh | 1,400 tested, under 10 active; calls by dose curve; further: 0% is about no effect
# PR8 titer: Assay for Inhibitors of Influenza NS1 Protein Function: Influenza virus replication assay in MDCK cells infected with virus A/PR/8/34. shares compounds with NS1 inh. MDCK infected influenza A/PR/8/34, virus titer TCID50; active compounds read low. virus titer (log TCID50), log10 TCID50 at 5 µM. 95 tested, 30% active. AID 504647, 2011; call rule not given here
# * hit, by the source's call; ? = inconclusive; . = not tested or not shown; [ ] = another dose, or the depositor's remark. Only some compounds are listed: those with a hit (about 0.99% of all), similar ones and a draw of the others. Unless noted, the call rests on the fitted dose curve; in most records, active means well fitted curve in the direction sought with a large enough effect; inconclusive means small, poorly fitted or top-dose-only effect, or another doubt; inactive means no such curve, though single readings can be large; an effect the other way counts as inactive or inconclusive.
SMILES,SARS PLP yeast,AmpC inh detg,AMA1 RON2 block,NS1 inh,AmpC inh no detg,Flu NS1 inh,others
O=C(CSc1nnc(-c2ccccc2)n1-c1ccccc1)NCc1ccco1,-7.6%,1.2%,-3.8%,17.8µM*,-0.9%,0.5,
COC(=O)c1ccc2c(=O)n(CCCCCC(=O)NCc3ccc(OC)cc3)c(=O)[nH]c2c1,.,-0.3%,.,.,.,.,
Fc1ccccc1N1CCN(C2CCN(Cc3c[nH]c4ccccc34)CC2)CC1,9.4%,-20.3%,23.9%,25.1µM*,8.4%,-16.5,
COc1ccc2[nH]c(=O)c(CNc3cccc(C)c3)cc2c1,5.8%,-2.5%,-11.2%,2.82µM*,-24.3%,0.2,
CNS(=O)(=O)c1ccc(C)cc1,0.4%,-10.1%,-9.8%,?,-31.5%,13.5,
CCOC(CNC(=O)c1cc(C)nn1-c1ccccc1)OCC,1.5%,-6.6%,-4.6%,9.8%,-0.9%,.,
CN(C)c1ccc(CNC(=O)c2sc3ncccc3c2-n2cccc2)cc1,.,11.1%,.,.,.,.,
Cc1cccc(OCc2nnc(SCC(=O)N3c4ccccc4CCc4ccccc43)o2)c1,0.3%,-10.6%,-1.1%,12.6µM*,-4.8%,-20.4,PR8 titer=8.5
c1ccc(Nc2ccccn2)nc1,4.1%,-6.4%,170.5%,-2.6%,-26.5%,.,
CCCCOc1ccc(C(=O)N2CCN(c3ccc(N4CCOCC4)nn3)CC2)cc1,-1.0%,?,-6.9%,.,162.6%,.,
O=C(CCn1c(=O)c2ccccc2n(Cc2cccc([N+](=O)[O-])c2)c1=O)N1CCc2ccccc2C1,-2.3%,-18.9%,-27.6%,5.01µM*,-14.2%,9.3,
CC(C)(C)C(=O)Nc1ccc(C(=O)Nc2cccc(Oc3ccc(C(=O)O)c(C(=O)O)c3)c2)cc1,-3.5%,-4.9%,0.7%,11.2µM*,-22.4%,29.4,
Cc1ccc(N2C(=O)CC(N(O)C3CC(=O)N(c4ccc(C)cc4)C3=O)C2=O)cc1 (stereo not given),-4.8%,3.7%,14.2%,20µM*,-15.2%,?,
Cc1occc1-c1nnc(SCC(=O)c2c(N)n(Cc3ccccc3)c(=O)n(C)c2=O)n1C,11.7%,-8.7%,-11.8%,10µM*,-22.3%,18.1,
Cc1[nH]c2ccccc2c1N=Nc1ccccc1C(=O)O,16.9%,-2.8%,46.4%,4.47µM*,-25.2%,14.8,
Cc1cc(C(=O)NCCCN2CC(C)CC(C)C2)n(-c2ccccc2)n1 (stereo not given),1.7%,-1.5%,1.6%,5.6%,-18.3%,.,
Cc1ccsc1/C=C(\C(=O)c1ccc(OC(C)C)cc1)c1nc2ccccc2o1,5.5%,12.5%,-26.5%,14.1µM*,4.0%,-29.0,
COc1ccc(OCc2ccc(-c3nc(C#N)c(N4CCN(C)CC4)o3)o2)cc1,.,23.6%,.,.,.,.,
O=C(O)c1ccc(N=NN2CCCC2)cc1,1.8%,1.6%,-1.3%,.,-14.7%,.,
O=C(Cc1csc2nc(-c3ccc(F)cc3)cn12)NCc1ccccc1,.,21.0%,.,.,.,.,
Cc1ccc(/C=N/NC(=O)CN(Cc2ccccc2)S(=O)(=O)c2ccc3c(c2)OCCO3)cc1,-2.8%,-11.9%,-13.6%,12.6µM*,-18.8%,2.0,PR8 titer=8.5
CCc1ccc(CNC(=O)c2cnc3sc(N4CCCCCC4)nn3c2=O)cc1,.,20.6%,.,.,.,.,
COc1cc(C2C(C#N)=C(N)Oc3c2ccc2ccccc32)ccc1OCC(=O)Nc1cccc(C)c1 (stereo not given),11.7%,-8.5%,3.3%,11.2µM*,?,4.7,PR8 titer=8.33
CSc1nc2ccccc2cc1/C=C(\C#N)c1ccccc1,4.3%,0.4%,12.1%,2µM*,-13.1%,6.7,
CC1=Nc2nc(N3CCCCC3)c(C#N)c3c4c(nc(c23)N1)N(c1ccc(C(C)C)cc1)C(=O)C4,-3.2%,-11.5%,4.2%[11.6 µM],11.2µM*,-22.3%,11.9,
SMILES,SARS PLP yeast,AmpC inh detg,AMA1 RON2 block,NS1 inh,AmpC inh no detg,Flu NS1 inh,others
CCN1CCN(CCNC(=O)c2ccc(CS(=O)(=O)c3c(Cl)cccc3Cl)o2)CC1,-3.2%,4.1%,-8.5%,?,69.1%,-15.6,
CCCCOc1ccccc1NC(=O)c1ccc(=O)[nH]c1,-3.5%,3.1%,-12.3%,?,-18.0%,0.7,
COC(=O)CSc1nnc([C@H](Cc2ccccc2)NC(=O)OC(C)(C)C)o1,0.0%,-14.3%,5.1%,0.4%,21.6%,.,
CN(CC(=O)Nc1cccc2ccccc12)C(=O)c1cccc(S(=O)(=O)N(C)C)c1,2.2%,4.4%,-2.5%,?,-3.6%,-5.6,
Cc1ccc(C(=O)N2CCN(C3c4cccc5cccc(c45)C3NS(=O)(=O)c3ccccc3)CC2)cc1 (stereo not given),-0.8%,4.8%,-3.2%,11.2µM*,49.6%,16.8,
Cc1ccc(C)c(N2CCN(S(=O)(=O)c3ccc(-c4coc(C)n4)cc3)CC2)c1,.,-1.2%,.,.,.,.,
O=C1CCCC2=C1C(c1ccc(Br)cc1)c1c([nH]c(=S)[nH]c1=O)N2 (stereo not given),9.1%,-8.1%,59.8%,6.31µM*,-50.4%,13.3,
O=C(Cc1ncc(C(F)(F)F)cc1Cl)NC1CC1,-1.0%,?,-5.6%,.,-11.8%,.,
Cc1ccc(-c2nc(CNC(=O)NC3CCCCC3)c(C)o2)cc1,.,-6.1%,.,.,.,.,
Cc1ccc(NC(=O)CN2CCOCC2)c(Br)c1,-3.7%,-13.7%,8.2%,-5.4%,-5.1%,.,
CCNc1nc(NCC)n2c(SCC(=O)O)nnc2n1,-2.8%,4.5%,-8.5%,10µM*,-18.9%,8.0,
Cc1c(NC(=O)C2CCCN2S(=O)(=O)c2ccccc2)c(=O)n(-c2ccccc2)n1C (stereo not given),0.6%,-2.7%,-4.1%,7.08µM*,-4.5%,-10.0,
Cc1nn2c(=O)cc(COC(=O)c3cccc(NC(=O)COc4ccccc4C)c3)nc2s1,.,-0.1%,.,.,.,.,
Oc1ccccc1Nc1ccccn1,-3.1%,0.8%,7.4%,?,-15.0%,1.4,
N#C/C(=C/c1ccc(O)c(O)c1)C(=O)NCc1ccc(Cl)cc1,0.4%,-5.0%,-3.3%,6.8%,-38.1%,.,
CCCOc1ccc(C(=O)N2CCN(c3ccc(N)cc3Cl)CC2)cc1,-3.6%,-0.1%,-18.0%,11.2µM*,29.8%,-23.4,
Cc1ccc(-n2ncc(C(=O)NCc3cccs3)c2C2CCN(C(=O)OC(C)(C)C)CC2)cc1C,.,19.1%,.,.,.,.,
